# Counter-ions that a name gives are not always drawn.
# Test system: Klebsiella aerogenes DSM 30053
# Assay: fold change of Histamine concentration vs plate DMSO controls (fold change (ratio)); higher = more amine produced, active = hit call of the paper (significant change in both replicates, either direction)
# Conditions: incubation time: 27 h, anaerobic, 37 °C
# Summary of the method: (§1)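 Amine values are fold changes relative to DMSO-only wells on the same plate. They derive from 27 h, 37 °C anaerobic mGAM cultures of four gut bacterial strains in 80 µL wells, dosed at 20 µM final, or 50 µM final for sweeteners. Extraction of the whole culture, LC–triple-quadrupole MS in dynamic MRM mode, external calibration curves and within-batch drift correction were used, with 2 biological replicates averaged.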
row,SMILES,fold change of Histamine concentration
1,"CN1[C@@H]2CC[C@H]1CC(OC(=O)C(O)c1ccccc1)C2 (mixture of isomers) [(R,S) Homatropine hydrobromide] (20 µM)",0.867 (inactive)
2,Cc1cnc(NC(=O)C2=C(O)c3ccccc3S(=O)(=O)N2C)s1 [Meloxicam] (20 µM),1.03 (inactive)
3,"CC(C)Cc1ccc([C@H](C)C(=O)O)cc1 [(S,+) Ibuprofen] (20 µM)",0.925 (inactive)
4,COc1c(N2C[C@@H]3CCCN[C@@H]3C2)c(F)cc2c(=O)c(C(=O)O)cn(C3CC3)c12 [Moxifloxacin] (20 µM),0.256 (active)
5,CCN(CC)CCNC(=O)c1ccc(N)cc1 [Procainamide hydrochloride] (20 µM),0.834 (inactive)
6,Clc1ccccc1CN1CCc2sccc2C1 [Ticlopidine hydrochloride] (20 µM),1.01 (inactive)
7,CCC(C)C(C(=O)OCC[N+](C)(CC)CC)c1ccccc1 (stereo not drawn) [Valethamate bromide] (20 µM),1.03 (inactive)
8,O=C(O)[C@H]1/C(=C/CO)O[C@@H]2CC(=O)N21 [Clavulanate potassium salt] (20 µM),1.02 (inactive)
9,CC(C)(C)CC(C)(C)c1ccc(OCCOCC[N+](C)(C)Cc2ccccc2)cc1 [Benzethonium chloride] (20 µM),1.07 (inactive)
10,CO/N=C(\C(=O)N[C@@H]1C(=O)N2C(C(=O)O)=C(C[N+]3(C)CCCC3)CS[C@H]12)c1csc(N)n1 [Cefepime hydrochloride] (20 µM),0.119 (active)

# Test system: Clostridium sporogenes DSM 1664
# Assay: fold change of Tryptamine concentration vs plate DMSO controls (fold change (ratio)); higher = more amine produced, active = hit call of the paper (significant change in both replicates, either direction)
# Conditions: incubation time: 27 h, anaerobic, 37 °C
# Summary of the method: as §1
row,SMILES,fold change of Tryptamine concentration
1,Cc1cc(C(C)(C)CC(C)(C)C)ccc1OCCOCC[N+](C)(C)Cc1ccccc1 [Methyl benzethonium chloride] (20 µM),0.948 (inactive)
2,O=C1CN(/N=C/c2ccc([N+](=O)[O-])o2)C(=O)N1 [Nitrofurantoin] (20 µM),0.931 (inactive)
3,CCCCCCCCNC(C)C(O)c1ccc(SC(C)C)cc1 (stereo not drawn) [Suloctidil] (20 µM),0.983 (inactive)
4,CC(C)(c1cc(Br)c(O)c(Br)c1)c1cc(Br)c(O)c(Br)c1 (20 µM),0.0166 (active)
5,Nc1ncn(C2OC(CO)C(O)C2O)c(=O)n1 (stereo not drawn) [Azacytidine-5] (20 µM),0.953 (inactive)
6,COc1cc(Cc2cnc(N)nc2N)cc(OC)c1OC [Trimethoprim] (20 µM),0.974 (inactive)
7,CC(C)/N=c1\cc2n(-c3ccc(Cl)cc3)c3ccccc3nc-2cc1Nc1ccc(Cl)cc1 [Clofazimine] (20 µM),0.0321 (active)
8,"CN1[C@@H]2CC[C@H]1CC(OC(=O)C(O)c1ccccc1)C2 (mixture of isomers) [(R,S) Homatropine hydrobromide] (20 µM)",1 (inactive)
9,CCC(C)C(C(=O)OCC[N+](C)(CC)CC)c1ccccc1 (stereo not drawn) [Valethamate bromide] (20 µM),0.963 (inactive)
10,O=C(O)[C@H]1/C(=C/CO)O[C@@H]2CC(=O)N21 [Clavulanate potassium salt] (20 µM),1.01 (inactive)
11,CC(C)(C)CC(C)(C)c1ccc(OCCOCC[N+](C)(C)Cc2ccccc2)cc1 [Benzethonium chloride] (20 µM),0.956 (inactive)

# Test system: Ruminococcus gnavus DSM 108212
# Assay: as above
# Conditions: incubation time: 27 h, anaerobic, 37 °C
# Summary of the method: as §1
row,SMILES,fold change of Tryptamine concentration
1,CN(CCOc1ccc(NS(C)(=O)=O)cc1)CCc1ccc(NS(C)(=O)=O)cc1 [Dofetilide] (20 µM),1.04 (inactive)
2,COc1cc2nc(N3CCN(C(=O)c4ccco4)CC3)nc(N)c2cc1OC [Prazosin hydrochloride] (20 µM),0.924 (inactive)
3,CCc1c2c(nc3ccc(OC(=O)N4CCC(N5CCCCC5)CC4)cc13)-c1cc3c(c(=O)n1C2)COC(=O)[C@]3(O)CC [Irinotecan hydrochloride trihydrate] (20 µM),0.937 (inactive)
4,O=C(O)CCNC(=O)c1ccccc1 [Betamipron] (20 µM),1 (inactive)
5,Cc1cc(C(C)(C)CC(C)(C)C)ccc1OCCOCC[N+](C)(C)Cc1ccccc1 [Methyl benzethonium chloride] (20 µM),0.726 (active)
6,CCN1CCN(C(=O)N[C@@H](C(=O)N[C@@H]2C(=O)N3C(C(=O)O)=C(CSc4nnnn4C)CS[C@H]23)c2ccc(O)cc2)C(=O)C1=O [Cefoperazone dihydrate] (20 µM),0.0363 (active)
7,CN(C)CCCN1c2ccccc2CCc2ccccc21 [Imipramine hydrochloride] (20 µM),0.975 (inactive)
8,CCOC(=O)C1=C(C)NC(C)=C(C(=O)OC)C1c1cccc(Cl)c1Cl (stereo not drawn) [Felodipine] (20 µM),0.876 (inactive)
9,CCOC(=O)C1=C(COCCN)NC(C)=C(C(=O)OC)C1c1ccccc1Cl (stereo not drawn) [Amlodipine] (20 µM),0.914 (inactive)
10,O=C(O)c1cn(C2CC2)c2cc(N3CCNCC3)c(F)cc2c1=O [Ciprofloxacin hydrochloride monohydrate] (20 µM),0.796 (inactive)
11,Nc1ccn([C@@H]2CS[C@H](CO)O2)c(=O)n1 [Lamivudine] (20 µM),1.02 (inactive)
12,COc1ccc(CCN(C)CCCC(C#N)(c2ccc(OC)c(OC)c2)C(C)C)cc1OC (stereo not drawn) [Verapamil hydrochloride] (20 µM),0.992 (inactive)
13,CC[C@]12CCCN3CCc4c(n(c5ccccc45)[C@@](O)(C(=O)OC)C1)[C@@H]32 [Vincamine] (20 µM),0.973 (inactive)
14,Cc1noc(NS(=O)(=O)c2ccc(N)cc2)c1C [Sulfisoxazole] (20 µM),1.01 (inactive)
15,O=C1CN(/N=C/c2ccc([N+](=O)[O-])o2)C(=O)N1 [Nitrofurantoin] (20 µM),0.808 (inactive)
16,C=C[C@H]1CN2CC[C@H]1C[C@@H]2[C@@H](O)c1ccnc2ccc(OC)cc12 [Quinidine hydrochloride monohydrate] (20 µM),0.978 (inactive)
17,O=C1C(CC[S+]([O-])c2ccccc2)C(=O)N(c2ccccc2)N1c1ccccc1 (stereo not drawn) [Sulfinpyrazone] (20 µM),0.904 (inactive)
18,CCCCCCCCNC(C)C(O)c1ccc(SC(C)C)cc1 (stereo not drawn) [Suloctidil] (20 µM),0.729 (active)
19,CC(C)(c1cc(Br)c(O)c(Br)c1)c1cc(Br)c(O)c(Br)c1 (20 µM),0.366 (active)

row,SMILES,fold change of Tryptamine concentration
1,CCn1cc(C(=O)O)c(=O)c2cc(F)c(N3CCN(C)CC3)cc21 [Pefloxacin] (20 µM),0.915 (inactive)
2,Nc1ncn(C2OC(CO)C(O)C2O)c(=O)n1 (stereo not drawn) [Azacytidine-5] (20 µM),0.881 (inactive)
3,COc1cc(Cc2cnc(N)nc2N)cc(OC)c1OC [Trimethoprim] (20 µM),0.895 (inactive)
4,Cc1ccc(NC(=O)c2ccc(CN3CCN(C)CC3)cc2)cc1Nc1nccc(-c2cccnc2)n1 [Imatinib] (20 µM),1.07 (inactive)
5,C[C@H]1[C@H](NC(=O)/C(=N\OC(C)(C)C(=O)O)c2csc(N)n2)C(=O)N1S(=O)(=O)O [Aztreonam] (20 µM),1.05 (inactive)
6,Nc1nc2c(ncn2COCCO)c(=O)[nH]1 [Acyclovir] (20 µM),1.15 (inactive)
7,CC(C)/N=c1\cc2n(-c3ccc(Cl)cc3)c3ccccc3nc-2cc1Nc1ccc(Cl)cc1 [Clofazimine] (20 µM),0.637 (active)
8,Cc1nnc(SCC2=C(C(=O)O)N3C(=O)[C@@H](NC(=O)Cn4cnnn4)[C@H]3SC2)s1 [Cefazolin sodium salt] (20 µM),0.0727 (active)
9,C[C@H](CS)C(=O)N1CCC[C@H]1C(=O)O [Captopril] (20 µM),1.04 (inactive)
10,"CN1[C@@H]2CC[C@H]1CC(OC(=O)C(O)c1ccccc1)C2 (mixture of isomers) [(R,S) Homatropine hydrobromide] (20 µM)",0.99 (inactive)
11,Cc1cnc(NC(=O)C2=C(O)c3ccccc3S(=O)(=O)N2C)s1 [Meloxicam] (20 µM),1.02 (inactive)
12,"CC(C)Cc1ccc([C@H](C)C(=O)O)cc1 [(S,+) Ibuprofen] (20 µM)",1.06 (inactive)
13,COc1c(N2C[C@@H]3CCCN[C@@H]3C2)c(F)cc2c(=O)c(C(=O)O)cn(C3CC3)c12 [Moxifloxacin] (20 µM),0.205 (active)
14,Clc1ccccc1CN1CCc2sccc2C1 [Ticlopidine hydrochloride] (20 µM),0.983 (inactive)
15,CCC(C)C(C(=O)OCC[N+](C)(CC)CC)c1ccccc1 (stereo not drawn) [Valethamate bromide] (20 µM),0.996 (inactive)
16,O=C(O)[C@H]1/C(=C/CO)O[C@@H]2CC(=O)N21 [Clavulanate potassium salt] (20 µM),0.997 (inactive)
17,CC(C)(C)CC(C)(C)c1ccc(OCCOCC[N+](C)(C)Cc2ccccc2)cc1 [Benzethonium chloride] (20 µM),0.866 (inactive)
18,CO/N=C(\C(=O)N[C@@H]1C(=O)N2C(C(=O)O)=C(C[N+]3(C)CCCC3)CS[C@H]12)c1csc(N)n1 [Cefepime hydrochloride] (20 µM),0.0466 (active)
